Experimental data from publication PMC5540273 (PLoS ONE, 2017).

How the values were obtained:
Details in all cases: concentration: 1 μM,replicates: in singlicate; n = 1
[1] = tested on: RIOK1
[2] = tested on: RIOK2
[3] = tested on: RIOK3
[4] = tested on: RIPK1
[5] = tested on: RIPK2
[6] = tested on: RIPK4
[7] = tested on: RIPK5
[8] = tested on: ROCK1
[9] = tested on: ROCK2
[10] = tested on: ROS1
[11] = tested on: RPS6KA4(Kin.Dom.1-N-terminal)
[12] = tested on: RPS6KA4(Kin.Dom.2-C-terminal)
[13] = tested on: RPS6KA5(Kin.Dom.1-N-terminal)
[14] = tested on: RPS6KA5(Kin.Dom.2-C-terminal)
[15] = tested on: T1, RSK1(Kin.Dom.1-N-terminal)
T1 construct: gene RPS6KA1

[16] = tested on: T2, RSK1(Kin.Dom.2-C-terminal)
T2 construct: gene RPS6KA1

[17] = tested on: T3, RSK2(Kin.Dom.1-N-terminal)
T3 construct: gene RPS6KA3

[18] = tested on: T4, RSK2(Kin.Dom.2-C-terminal)
T4 construct: gene RPS6KA3

[19] = tested on: T5, RSK3(Kin.Dom.1-N-terminal)
T5 construct: gene RPS6KA2

[20] = tested on: T6, RSK3(Kin.Dom.2-C-terminal)
T6 construct: gene RPS6KA2
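Also: KINOMEscan kinase panel screen.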

Row | SMILES | %Inh [1] [%] | %Inh [2] [%] | %Inh [3] [%] | %Inh [4] [%] | %Inh [5] [%] | %Inh [6] [%] | %Inh [7] [%] | %Inh [8] [%] | %Inh [9] [%] | %Inh [10] [%] | %Inh [11] [%] | %Inh [12] [%] | %Inh [13] [%] | %Inh [14] [%] | %Inh [15] [%] | %Inh [16] [%] | %Inh [17] [%] | %Inh [18] [%] | %Inh [19] [%] | %Inh [20] [%]
1 | Cc1nnc(-c2ccc3occ(-c4ccc(S(C)=O)cc4)c3n2)o1 (stereo not shown) | 0 | 0 | 7 | 0 | 0 | 0 | 0 | 0 | 0 | 0 | 0 | 0 | 9 | 0 | 0 | 14 | 0 | 0 | 0 | 3
2 | O=C1NCCc2[nH]c(-c3ccncc3)cc21 | 35 | 20 | 30 | 4 | 4 | 56 | 24 | 97.9 | 95.4 | 21 | 15 | 92.7 | 0 | 58 | 4 | 35 | 8 | 23 | 16 | 27
3 | Cc1n[nH]c2cc(Nc3ccnc(Nc4cccc(CN5CCOCC5)c4)n3)ccc12 [GW682569] | 100 | 84 | 96.5 | 4 | 79 | 62 | 0 | 27 | 1 | 57 | 0 | 0 | 0 | 21 | 3 | 28 | 22 | 20 | 0 | 0
4 | CN(c1ccccc1CNc1nc(Nc2ccc3c(c2)CC(=O)N3)ncc1C(F)(F)F)S(C)(=O)=O | 41 | 0 | 61 | 0 | 0 | 0 | 27 | 0 | 0 | 96.5 | 89 | 46 | 71 | 14 | 86 | 0 | 89 | 0 | 91.1 | 7
5 | CCOC(=O)N1CCC(n2cnc(-c3ccc(F)cc3)c2-c2ccnc(N)n2)CC1 [SB-219952] | 51 | 24 | 35 | 18 | 34 | 64 | 5 | 45 | 12 | 15 | 6 | 7 | 1 | 0 | 11 | 32 | 23 | 0 | 8 | 36
